Screens deposited in PubChem by National Center for Advancing Translational Sciences (NCATS).
PNC assembly inh: High Content Assay for Compounds that inhibit the Assembly of the Perinucleolar Compartment; PC3M PTB-GFP, PNC prevalence imaging, 16 h; stronger effect = lower value; activity change (PNC), negative = inhibition, % at 10 µM; 3.1% of 140,000 active;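 active = readout at or below -70, meaning at least 70% loss of cells showing the perinucleolar compartment, a nuclear body marking cancer cells; inconclusive = readout between -30 and a set limit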
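PC3M cells stably expressing PTB-GFP, 750–1000 cells/well, treated 16 h at 37 °C with compound (23 nl of library stock), in duplicate. After paraformaldehyde fixation and Hoechst stain, imaged at 20x; PNC prevalence scored by image analysis.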
HPGD block: qHTS Assay for Inhibitors of HPGD (15-Hydroxyprostaglandin Dehydrogenase) | Potency, µM, usual class: inhibitors | purified HPGD, NADH fluorescence kinetic, PGE2 substrate | 15-hydroxyprostaglandin dehydrogenase [NAD(+)] (Homo sapiens), P15428 | 4.3% of 150,000 active
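NADH formation kinetics: reaction with 30 uM PGE2 and 1 mM NAD+ (final), 20 nM enzyme, Tris-HCl pH 8 with Tween 20, after 15 min compound preincubation at room temperature. Fluorescence change, last versus first of five reads.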
ALDH1A1 inh-1: qHTS Assay for Inhibitors of Aldehyde Dehydrogenase 1 (ALDH1A1) | Aldehyde dehydrogenase 1A1 (Homo sapiens), P00352 | Purified ALDH1A1, NADH fluorescence, propionaldehyde substrate | Potency, µM (top dose mostly 75.3 µM), usual class: inhibitors | 7.3% of 220,000 active
Target sequence (P00352 whole entry, looked up): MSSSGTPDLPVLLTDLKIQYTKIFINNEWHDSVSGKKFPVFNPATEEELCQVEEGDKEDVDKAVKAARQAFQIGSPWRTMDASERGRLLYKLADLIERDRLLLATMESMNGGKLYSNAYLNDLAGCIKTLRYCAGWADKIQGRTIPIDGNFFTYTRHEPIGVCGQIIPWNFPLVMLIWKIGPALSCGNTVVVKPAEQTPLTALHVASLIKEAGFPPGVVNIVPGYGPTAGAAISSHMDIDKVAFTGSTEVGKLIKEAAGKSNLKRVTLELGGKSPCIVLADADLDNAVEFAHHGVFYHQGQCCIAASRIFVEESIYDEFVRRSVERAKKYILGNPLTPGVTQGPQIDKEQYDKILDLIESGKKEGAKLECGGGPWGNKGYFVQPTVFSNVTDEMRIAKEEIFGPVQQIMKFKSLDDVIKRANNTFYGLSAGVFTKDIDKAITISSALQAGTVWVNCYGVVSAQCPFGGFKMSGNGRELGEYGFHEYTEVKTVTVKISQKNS
HPGD inh cf: Confirmation qHTS Assay for Inhibitors of HPGD (15-Hydroxyprostaglandin Dehydrogenase); 90% of 90 active; shares compounds with HPGD block; recombinant HPGD, NADH fluorescence, PGE2 substrate; AID 2429, 2010; Potency, µM (highest dose often 57.1 µM), most hits filed as inhibitors; calls by dose curve
ALDH1A1 inh-2: Inhibitors of Aldehyde Dehydrogenase 1 (ALDH1A1): Followup Confirmation and Counterscreen. 90% of 90 active. shares compounds with ALDH1A1 inh-1. AID 493210, 2011. purified ALDH1A1, NADH fluorescence, propionaldehyde/NAD+. Potency, µM (top dose mostly 57.1 µM), most hits filed as inhibitors; calls by dose curve
Of the large screens only hits and unclear results are named; the others gave an inactive call (follow-up assays come after a bar, where shown). Only some compounds are listed: those with a hit (about 11% of all), similar ones and a draw of the others. Unless noted, calls follow the shape of the dose curve; as a rule, active = well fitted inhibition curve with a large enough effect (not every such curve was filed as active); inconclusive = small, poorly fitted or top-dose-only effect, or another doubt; inactive = no such curve, though single readings can be large or run the other way.

COc1ccc(S(=O)(=O)NCC2CCCN(C(=O)c3sccc3C)C2)cc1 (stereo unspecified)	ALDH1A1 inh-1 0.178µM (no result: PNC assembly inh, HPGD block) | ALDH1A1 inh-2 0.0891µM
CC(C)CSc1nc2c(=O)[nH][nH]c(=O)c2n1Cc1ccccc1	none
O=C(Nc1ccncc1)C1COc2ccccc2O1 (stereo unspecified)	PNC assembly inh inconclusive
COc1ccc(NC(=O)C(Sc2nnc(-c3ccncc3)n2-c2ccccc2C)c2ccccc2)cc1Cl (stereo unspecified)	PNC assembly inh inconclusive
O=C(CSc1nc(-c2ccccc2)nn1C(=O)c1ccccc1)Nc1cccc([N+](=O)[O-])c1	HPGD block 1.26µM, ALDH1A1 inh-1 22.4µM | HPGD inh cf 2.51µM
CNC(=O)c1ccccc1Sc1ccccc1C#N	none (no result: PNC assembly inh, HPGD block)
CCNC(=O)/C(C#N)=C/c1c(N2CCN(Cc3ccc4c(c3)OCO4)CC2)nc2c(C)cccn2c1=O	PNC assembly inh inconclusive, ALDH1A1 inh-1 inconclusive
CN(C)c1ccc(C(=S)N2CCOCC2)cc1	ALDH1A1 inh-1 inconclusive
NC(=O)CC[C@H](NC(=O)c1ccc(F)cc1)C(=O)OCC(=O)NCc1ccc(F)cc1	none (no result: PNC assembly inh, HPGD block)
CCCCC(CC)CN1CN(CC(CC)CCCC)CC(C)(N)C1 (stereo unspecified)	none (no result: PNC assembly inh)
COc1cc([N+](=O)[O-])cc(CN2CCCCC2)c1O	none
CCC(CCC(C)C1CCC2C3CCC4CC(O)CC[C@@]4(C)C3CC[C@@]12C)C(C)C (stereo partly specified)	none (no result: PNC assembly inh)
CCOC(=O)N1CCN(Cc2nc3c(c(=O)n(C)c(=O)n3C)n2Cc2cccc(C)c2)CC1	ALDH1A1 inh-1 0.0794µM | ALDH1A1 inh-2 0.0631µM
O=C(CCCn1c(=O)[nH]c2cc(Cl)ccc2c1=O)NCCCN1CCCC1=O	none
CCCCNC(=O)Cn1cnc2c(cnn2-c2ccc(C)c(C)c2)c1=O	none
O=C(CN1C(=O)COc2ccccc21)NCCC1=CCCCC1	ALDH1A1 inh-1 inconclusive
CCN(CC)C(=O)CN1C(=O)C(=O)c2ccccc21	ALDH1A1 inh-1 0.02µM (no result: PNC assembly inh, HPGD block) | ALDH1A1 inh-2 0.0891µM
CC(=O)O[C@H]1C(=O)[C@@]2(C)[C@H]([C@H](OC(=O)c3ccccc3)[C@]3(O)C[C@H](OC(=O)[C@H](O)[C@@H](NC(=O)c4ccccc4)c4ccccc4)C(C)=C1C3(C)C)[C@]1(OC(C)=O)CO[C@@H]1C[C@@H]2O	none (no result: PNC assembly inh)
CCCCC1=CC2=CC(=O)C(C)(OC(=O)c3ccco3)C(=O)C2=CO1 (stereo unspecified)	none (no result: PNC assembly inh)
COc1ccc(S(=O)(=O)NCC2CCCN(C(=O)CC3CCCC3)C2)cc1 (stereo unspecified)	ALDH1A1 inh-1 0.794µM (no result: PNC assembly inh, HPGD block) | ALDH1A1 inh-2 0.891µM
Cc1c(Cl)cccc1NC(CC(=O)c1ccccc1)C(=O)O (stereo unspecified)	PNC assembly inh -83.3, ALDH1A1 inh-1 0.316µM | ALDH1A1 inh-2 inactive
CCOc1ccccc1C(=O)N1CCC(n2nnc3cc(C)ccc32)CC1	none (no result: HPGD block)
CCOC(=O)N1CCN(Cc2nc3c(c(=O)n(C)c(=O)n3C)n2Cc2cccc3ccccc23)CC1	ALDH1A1 inh-1 0.1µM | ALDH1A1 inh-2 0.0398µM
Nc1nc(SCc2nc3sc4c(c3c(=O)[nH]2)CCCC4)n[nH]1	ALDH1A1 inh-1 inconclusive
COc1ccc(S(=O)(=O)c2ccc(OC)cc2)cc1	none
CCOC(=O)Cn1c(=S)[nH]c2c(oc3ccc(Cl)cc32)c1=O	PNC assembly inh inconclusive, ALDH1A1 inh-1 inconclusive
CCC1CCCCN1C(=O)c1nn2cccnc2c1Cl (stereo unspecified)	none | HPGD inh cf inactive
CCOC(=O)/C(C#N)=C/c1cc(C)n(-c2ccc(Br)cc2)c1C	none
Cc1c(Cl)cccc1NC(=O)c1ccc(-n2ccnc2)nc1	PNC assembly inh inconclusive
O=c1c2ccccc2sn1-c1ccccc1	HPGD block 0.562µM, ALDH1A1 inh-1 4.47µM | HPGD inh cf 0.447µM
Cc1ccc(CNC(=O)c2ccc(Cl)cc2[N+](=O)[O-])cc1	HPGD block 0.199µM | HPGD inh cf 2µM
N#CCc1nnc2n1-c1ccccc1CCC2	none
CCOc1ccc(NC(=O)CN2CCN(CC(=O)c3ccc(OCC)cc3)CC2)cc1	ALDH1A1 inh-1 1.41µM | ALDH1A1 inh-2 4.47µM
COc1ccc(S(=O)(=O)NCC2CCCN(C(=O)c3ccccc3)C2)cc1 (stereo unspecified)	ALDH1A1 inh-1 0.199µM (no result: PNC assembly inh, HPGD block) | ALDH1A1 inh-2 0.199µM
CC(C)c1nc(N(C)S(C)(=O)=O)nc(-c2ccc(F)cc2)c1/C=C/C(O)CC(O)CC(=O)O (stereo unspecified)	ALDH1A1 inh-1 0.224µM (no result: PNC assembly inh) | ALDH1A1 inh-2 0.126µM
Cc1occc1C(=O)NCc1ccco1	none
CC(C)CCN1CCN(Cc2nc3c(s2)CCCC3)CC1CCO (stereo unspecified)	none (no result: PNC assembly inh, HPGD block)
O=C(CC(Nc1ccccc1Cl)C(=O)O)c1ccccc1 (stereo unspecified)	ALDH1A1 inh-1 0.126µM (no result: PNC assembly inh, HPGD block) | ALDH1A1 inh-2 inactive
CCC(=O)O[C@H]1C(O[C@@H]2C(C)[C@H](O[C@H]3C[C@@](C)(OC)C(O)C(C)O3)C(C)C(=O)OC(CC)[C@@](C)(O)C(O)[C@H](C)C(=O)C(C)C[C@]2(C)O)OC(C)CC1N(C)C (stereo partly specified)	HPGD block inconclusive (no result: PNC assembly inh)
O=C(CN1C(=O)C(=O)c2ccccc21)NCCc1ccccc1	ALDH1A1 inh-1 0.0891µM (no result: PNC assembly inh, HPGD block) | ALDH1A1 inh-2 0.0631µM
N#Cc1ccccc1OCC(=O)Nc1c(C(=O)C2CC2)oc2ccccc12	HPGD block inconclusive, ALDH1A1 inh-1 inconclusive
CC(C)C(=O)Nc1ccc([N+](=O)[O-])cc1Br	none
O=C(CN(Cc1ccccc1)C(=O)c1cc2c(s1)CCC2)NCc1cccs1	ALDH1A1 inh-1 0.447µM | ALDH1A1 inh-2 0.0708µM
Brc1ccc(-c2ccc(/C=N/Nc3nc4ccccc4[nH]3)o2)cc1	HPGD block inconclusive, ALDH1A1 inh-1 inconclusive
O=C1O/C(=C/Br)CCC1c1cccc2ccccc12 (stereo unspecified)	HPGD block 20µM, ALDH1A1 inh-1 0.501µM (no result: PNC assembly inh) | ALDH1A1 inh-2 0.631µM
Cn1c(SCC(=O)Nc2ccc3c(c2)OCCO3)nnc1-c1ccco1	PNC assembly inh inconclusive, ALDH1A1 inh-1 0.0316µM (no result: HPGD block) | ALDH1A1 inh-2 25.1µM
O=C(c1cc([N+](=O)[O-])ccc1N1CCCC1)N1CCCC1	none (no result: PNC assembly inh, HPGD block)
O=S(=O)(Nc1cccc(-c2cn3ccsc3n2)c1)c1ccc(F)cc1	none
COCCN1C(=O)N[C@@H](c2ccccc2)C(C(C)=O)=C1C	PNC assembly inh inconclusive
Cc1ccc2c(Cl)c(C(=O)NCc3cccnc3)sc2c1	HPGD block inconclusive
O=c1n(-c2ccccc2)c(=O)n2n1CCC2	none
COc1ccc(CNC(=O)/C=C/c2ccc(S(=O)(=O)NCc3ccco3)cc2)cc1OC	none
